Measurements reported in PubChem BioAssay (NCI).
This is part of a sample that, as a whole, favours compounds with a hit. Of some 83,000 tested, about 20% had one in any assay.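 48-hour exposure, single concentration, 96-well plates; percent growth endpoint where 0 means no net growth. Active: below 10.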 Unmarked numbers belong to inactive results. The source made the active and inactive calls.

Assays:
Test in all cases: NCI-60 one-dose screen, 48 h (100 = growth as untreated, 0 = no growth, -100 = all killed)
Settings in all cases: 10 µM
[1] = test system: BT-549 breast
[2] = test system: MDA-MB-435 melanoma
[3] = test system: SW-620 colon
[4] = test system: MCF7 breast
[5] = test system: HCT-116 colon
[6] = test system: HCC-2998 colon
[7] = test system: KM12 colon

Structure (SMILES) | growth [1] | growth [2] | growth [3] | growth [4] | growth [5] | growth [6] | growth [7]
CNc1ncc(-c2ccc(C(F)(F)F)cc2)c(NC2CCCCCC2)n1 | 90.9% | 89.8% | 77.4% | 67.6% | 56% | 91.1% | 74.1%
Cc1cc(N(CCCNc2ccnc3cc(Cl)ccc23)Cc2ccc3c(c2)OCO3)nc(N2CCOCC2)n1 | 12.3% | -13.6% (active) | 11.7% | 31.9% | 3.52% (active) | 25.7% | 40.6%
COc1ccc([N+](=O)[O-])c(C(=O)O)c1 | 102% | 97.9% | 101% | 93.8% | 103% | 106% | 100%
CC(=O)c1nc2ccccc2n1CCNC(N)=O | 74.4% | -13.7% (active) | 57.6% | 52.4% | 37.2% | 95.8% | 66.4%
CCOC(=O)N/N=C\C(C)=N\NC(=O)OCC | 99.8% | 88.8% | 99% | 99.5% | 104% | 111% | 102%
CCCCOc1ccc(NC(=O)Nc2nnc(C)s2)cc1 | 110% | 101% | 111% | 88.1% | 94.9% | 93.2% | 103%
CN(C)C=Nc1cc(Cl)ccc1Cl | 112% | 97.9% | 103% | 101% | 104% | 108% | 110%
CN(C)c1ccc(-c2cc(-c3cccc(NS(C)(=O)=O)c3)nc(N)c2C#N)cc1 | 30.8% | -25.9% (active) | 24.3% | 16.1% | 5.65% (active) | -41.9% (active) | -14.3% (active)
O=C1NC(=O)N(Cc2ccccc2)CC1Br (configuration not stated) | 94.5% | 62.9% | 51.7% | 56.6% | 28.1% | 95.4% | 106%
CN1CCCNc2c(c(=O)c2=O)NCCCN(C)CCCNc2c(c(=O)c2=O)NCCCN(C)CCCNc2c(c(=O)c2=O)NCCCN(C)CCCNc2c(c(=O)c2=O)NCCCN(C)CCCNc2c(c(=O)c2=O)NCCCN(C)CCCNc2c(c(=O)c2=O)NCCCN(C)CCCNc2c(c(=O)c2=O)NCCC1 | 67.1% | 21.1% | 41% | 74.1% | 59.2% | 70.6% | 34.9%
Nc1nc(N)c2c(ccc3nccc32)[nH]1 | 21% | 34.8% | 29.4% | 54% | 15.1% | 54.4% | 62.4%
COc1cc(Cc2cc(-c3ccc(Cl)cc3)n[nH]c2=O)ccc1O | 95.2% | 110% | 109% | 87.2% | 101% | 131% | 105%
Oc1[nH]c2cc(Cl)ccc2c1/C=c1/ccc2c(c1)N=C(c1cc(F)cc(F)c1)N=2 | 37.5% | -32.5% (active) | 24.8% | 11% | 18.8% | 58% | 13.1%
C=C(C(=O)c1ccccc1)C(NC(C)(C)C)c1ccccc1 (configuration not stated) | 34.8% | 7.63% (active) | -19.7% (active) | 9.57% (active) | -90.6% (active) | 1.14% (active) | 25.8%
O=C(Nc1ccccc1)Nc1cccc(-n2cc(-c3ccncc3)c(-c3ccc(O)c(Cl)c3)n2)c1 | 67.1% | 52.4% | 50.8% | 32.5% | 41.2% | 44.2% | 32.6%
COc1ccc(-c2nnc(-c3c(-c4ccccc4)nc4ncccn34)o2)cc1OC | 88.6% | 117% | 109% | 102% | 103% | 106% | 100%
Cc1cn(C2CCCCO2)c(=O)nc1NO (configuration not stated) | 107% | 97.6% | 105% | 80.3% | 111% | 101% | 102%
S=C1SCC(c2ccccc2)S1 (configuration not stated) | 109% | 102% | 111% | 99.4% | 107% | 114% | 117%

Structure (SMILES) | growth [1] | growth [2] | growth [3] | growth [4] | growth [5] | growth [6] | growth [7]
Cc1ccc(N=Nc2c(N)nc(N)[nH]c2=O)cc1C | 98.5% | 95.1% | 102% | 94.4% | 96.8% | 113% | 111%
CC(=O)c1nc2ccccc2n1CCN1CCN(C)CC1 | 48.1% | -80.2% (active) | 29.6% | 17.8% | 11% | 37.9% | 14.1%
O=c1cc(-c2ccccc2)[nH]n1-c1nc2ccccc2[nH]1 | 75.8% | 51.1% | 31.6% | 42.7% | 32.1% | 59.3% | 38%
N#Cc1ncc(-c2cc(F)c(F)c(F)c2)c(NC2CCCCCC2)n1 | 100% | 95.5% | 92.8% | 79.1% | 84.4% | 91.9% | 78.7%
COc1cc(CNCCCCCCN2C(=O)c3cccc4cccc(c34)C2=O)ccc1O | 83.2% | 58.1% | 57.9% | 11.4% | 31.4% | -21.3% (active) | 72.3%
O=S(=O)(NCCNc1nccc(-c2c(-c3ccc(F)cc3)nc3sccn23)n1)c1ccc2ccccc2c1 | 92.5% | 56.4% | 97.5% | 38.2% | 61.8% | 82.6% | 75.6%
COc1ccc(-c2cc(-c3cccc(NS(C)(=O)=O)c3)nc(N)c2C#N)cc1 | 40.1% | -55.2% (active) | 27.4% | 16.5% | 17% | -25.7% (active) | 17.6%
CCOC(=O)c1ccc(NC(=O)Nc2ncc(Cl)cc2Cl)cc1 | 106% | 90.8% | 102% | 97.8% | 83.9% | 96.2% | 102%
N#Cc1c(C#N)c(SSc2c(C#N)c(C#N)c(N)n2-c2ccccc2)n(-c2ccccc2)c1N | 109% | 114% | 98.7% | 104% | 104% | 96.3% | 106%
COc1ccc2c(c1)O/C(=C\c1ncc([N+](=O)[O-])n1C)C2=O | -36.8% (active) | -78.1% (active) | -20.8% (active) | 1.94% (active) | 0.959% (active) | -58.8% (active) | -37.7% (active)
Cc1c(Cl)cccc1NC(=O)c1sc2nc3c(cc2c1N)C(=O)CCC3 | 49.9% | -43.6% (active) | 18.3% | 13.5% | 14.3% | 25.8% | 11.1%
COc1ccc2c(c1)-c1c(c3cc(OC)ccc3n(CCN(C)C)c1=O)C2=O | 64.2% | 21.8% | -8.7% (active) | -0.273% (active) | -21.2% (active) | 34.9% | 8.92% (active)
ClCCOCCn1cnc2c(Cl)nc(Cl)nc21 | 102% | 80.7% | 47.6% | 55.9% | -13.6% (active) | -90.2% (active) | 92.5%
COc1ccc(Oc2nc(NC3CCCC3)nc(Sc3ccc(OC)cc3)n2)cc1 | 91.9% | 89% | 87.9% | 69.3% | 45.1% | 98.8% | 83.9%
Nc1c(C(=O)Nc2cccc(Br)c2)sc2nc3c(cc12)C(O)CCC3 (configuration not stated) | 45.2% | -42.1% (active) | 36.4% | 21% | 16.4% | 31.5% | 22.8%
COc1cc(NC(=O)CSc2nc3ccccc3c(=O)n2CCc2ccccc2)cc(OC)c1OC | -4.65% (active) | 32.1% | 48.6% | 51% | -0.608% (active) | 35% | 7.82% (active)
COc1ccc(-c2nn(-c3cccc(NC(=O)Nc4ccccc4)c3)cc2-c2ccncc2)cc1Cl | -40.9% (active) | -66.5% (active) | -19.7% (active) | 0.285% (active) | 5.36% (active) | -71.1% (active) | -16.2% (active)
FC(F)(F)c1ccc2nc(-c3nc(-c4ccccc4)n4ccccc34)[nH]c2c1 | 85.9% | 87.5% | 72% | 38.3% | 8.85% (active) | 82.6% | 52.4%
